Each molecule was assayed against Pyruvate kinase PKLR (Homo sapiens) (UniProt P30613) (assay: qHTS for Activators of Human Muscle Isoform 2 Pyruvate Kinase (PK): Extended Characterization using Reticulocyte PK). Details: purified hPK-R, Kinase-Glo ATP luminescence, 1 h; series mostly up to 57.5 µM; activity change, positive = activation: at the top concentration; active = well fitted curve in the direction sought with a large enough effect; inactive = no such curve, though single readings can be large or run the other way.
Source text: Human pyruvate kinase reticulocyte (hPK-R) enzyme was supplied as a highly purified (>95% pure) preparation from Structural Genomics Consortium in Toronto (Ontario, Canada) and assayed for its ability to generate ATP from ADP using phosphoenolpyruvate (PEP) as a substrate. ATP generation was detected in a coupled reaction by luciferase-mediated luminescence, an ATP-dependent process. Pyruvate kinase substrates, PEP and ADP, were present in the assay at Km and approximately 10-fold below Km respectively. The enzyme was assayed at an intermediate level of activity to screen for both inhibitors and activators. NIH Chemical Genomics Center [NCGC] NIH Molecular Libraries Probe Centers Network [MLPCN] MLPCN Grant: MH085679 Assay Submitter (PI): Matthew G. Vander Heiden, Harvard Medical School
Three uL of substrate mix (at r.t.) in assay buffer (50 mM Imidazole pH7.2, 50 mM KCl, 7 mM MgCl2, 0.01% Tween 20, 0.05% BSA) was dispensed into white solid bottom 1,536 well microtiter plates so that the final concentrations of substrates in the assay were 0.1 mM ADP and 0.5 mM PEP. 23 nL of compound were delivered by a pin tool and 1 uL of enzyme mix (final concentration of 0.1 nM) in assay buffer (4 degree Celsius) was added. Plates were incubated at room temperature for 1 hour. Two uL of detection mix (Kinase-Glo, Promega; at 4 degree Celsius protected from light) was added and luminescence read by a ViewLux (Perkin Elmer) at 1 second exposure/plate. Data were normalized to the uninhibited (row 31). Additionally, a no enzyme and 5-fold enzyme control was dispensed in row 32, split equally between the two conditions.

Chain of Pyruvate kinase PKLR (Homo sapiens) (P30613 whole entry, looked up, canonical isoform): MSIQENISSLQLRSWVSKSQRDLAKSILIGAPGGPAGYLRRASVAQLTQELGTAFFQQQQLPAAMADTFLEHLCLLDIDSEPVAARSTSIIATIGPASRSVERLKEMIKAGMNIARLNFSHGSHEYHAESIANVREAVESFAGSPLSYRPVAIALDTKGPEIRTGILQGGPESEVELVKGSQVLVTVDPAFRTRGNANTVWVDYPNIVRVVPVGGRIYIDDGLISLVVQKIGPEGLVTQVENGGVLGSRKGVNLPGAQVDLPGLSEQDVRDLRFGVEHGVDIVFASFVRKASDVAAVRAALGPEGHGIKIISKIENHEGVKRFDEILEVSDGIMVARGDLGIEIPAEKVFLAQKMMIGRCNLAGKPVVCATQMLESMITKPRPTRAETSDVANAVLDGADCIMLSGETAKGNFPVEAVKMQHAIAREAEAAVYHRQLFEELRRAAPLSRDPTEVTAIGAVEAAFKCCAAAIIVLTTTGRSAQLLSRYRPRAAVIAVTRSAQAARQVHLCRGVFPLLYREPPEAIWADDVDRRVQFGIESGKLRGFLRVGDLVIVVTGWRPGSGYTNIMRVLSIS

Activity change, positive = activation, inactive:
Cc1cc2c(s1)c1cnn(Cc3ccc(F)cc3F)c(=O)c1n2C -0.917%
COc1cccc(Cn2ncc3c4sc(S(C)=O)cc4n(C)c3c2=O)c1 (stereo not given) 11.7%
Cc1cc2c(s1)c1cnn(Cc3cc(F)c(F)cc3F)c(=O)c1n2C 5.17%
Cc1cc2c(s1)c1cnn(Cc3c(Cl)ccc(C)c3F)c(=O)c1n2C -1.16%
Cc1cc2c(s1)c1cnn(Cc3cc(F)ccc3F)c(=O)c1n2C -18.9%
